KB-3-1 tox: kills parental KB-3-1 adenocarcinoma cells; KB-3-1 viability, CellTiter-Glo ATP luminescence, 72 h; Potency, µM (titrated, usually from 46.1 µM), usual class: cytotoxic; 400,000 compounds, 1.4% hits; further: nearly all actives have a fitted effect of over 60% in size
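Here the drug-naive KB-3-1 line serves as comparator for MDR sub-line selectivity; cells received compound titrations, 72 h at 37 °C, then CellTiter-Glo readout.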
HT1080-NT tox: kills 2HG-producing HT-1080-NT fibrosarcoma cells; Potency, µM (highest dose often 46.1 µM), hits mostly cytotoxic; 360,000 compounds, 1.6% hits; HT-1080-NT fibrosarcoma viability, CellTiter-Glo ATP luminescence, 48 h;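 further: NT is the 2HG producing partner of a matched IDH1 knockdown line; nearly all actives have a fitted effect of over 55% in size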
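Read-out is CellTiter-Glo luminescence after 10 minutes at room temperature, following 48 hours' compound treatment of HT-1080-NT cells (750 cells/well, RPMI, 5% FBS, 37 degrees C).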
HT1080 IDH1KD tx: HT-1080 IDH1 knockdown cell toxicity (counter line) | Potency, µM (series often up to 46.1 µM), hits mostly cytotoxic | HT-1080 IDH1 knockdown viability, ATP luminescence, 48 h | 360,000 compounds, 2% hits
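Assay cells: HT-1080 with IDH1 knockdown, 750 per well, RPMI/5% FBS. Exposure: 48 h at 37 °C following 2 h pre-incubation. Read: CellTiter-Glo luminescence; fitted concentration-response, curve class assigned.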
DT40 TDP1 CPT: DT40-hTDP1 cell growth loss with CPT. chicken DT40 Tdp1-/-;hTDP1 cells + 20 nM CPT, ATP luminescence, 48 h. Potency, µM (titrated, usually from 46.2 µM), most hits filed as inhibitors. 420,000 compounds, 12% hits. AID 686979; further: nearly all actives have a fitted effect of over 55% in size
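Cell growth measured by CellTiter-Glo luminescence after a minimum 48 h, 37 C compound exposure with 20 nM CPT in Tdp1-knockout DT40 cells stably expressing hTDP1, seeded 400/well; qHTS titration format.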
DT40 TDP1 no CPT: qHTS for Inhibitors of human tyrosyl-DNA phosphodiesterase 1 (TDP1): qHTS in cells in absence of CPT; DT40 Tdp1-/- hTDP1 cells, no CPT, ATP luminescence, 48 h; Potency, µM (highest dose often 46.2 µM), most hits filed as inhibitors; 420,000 compounds, 15% hits; further: nearly all actives have a fitted effect of over 55% in size
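Compound effects on proliferation are scored in DT40 Tdp1-/-;hTDP1 cells in the absence of CPT. ATP levels (CellTiter-Glo luminescence) are recorded after a ≥48 hr, 37 °C incubation.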
KB-V1 cytotox: kills drug-selected multidrug resistant KB-V1 cells | AID 1347076 | KB-V1 MDR cells viability, CellTiter-Glo, 72 h | Potency, µM (top dose mostly 46.1 µM), usual class: cytotoxic | 400,000 compounds, 3.4% hits; further: nearly all actives have a fitted effect of over 60% in size
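KB-V1 cells (P-gp-expressing MDR subline of KB-3-1) in phenol-red-free DMEM with 10% FBS were exposed to library compounds over a concentration series for 72 h at 37 degrees C. Viability read by CellTiter-Glo luminescence; concentration-effect curves fitted after normalization.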
Of the large screens only hits and unclear results are named; the others gave an inactive call; ! = a repeat was not active. A selection: hits, their analogues and other compounds. The true share with any hit is near 19%. The call rests on the fitted dose curve; in most records, active means well fitted curve in the direction sought with a large enough effect; inconclusive means small, poorly fitted or top-dose-only effect, or another doubt; inactive means no such curve, though single readings can be large; an effect the other way counts as inactive or inconclusive.

CCOc1ccc(-n2c(SCC(=O)N3CCc4ccccc43)nc3c([nH]c4ccccc43)c2=O)cc1	KB-V1 cytotox inconclusive (no result: HT1080-NT tox, HT1080 IDH1KD tx)
COCCn1c(N)c(C(=S)NC(=O)c2cccs2)c(=O)[nH]c1=O	DT40 TDP1 CPT 10.3µM, DT40 TDP1 no CPT inconclusive
N#Cc1cc2sc3nnc(-c4ccncc4)n3c2cc1C#N	KB-3-1 tox 6.5µM, HT1080-NT tox inconclusive, HT1080 IDH1KD tx inconclusive, DT40 TDP1 CPT inconclusive, DT40 TDP1 no CPT 10µM, KB-V1 cytotox 2.1µM
Cc1cccc(-n2nc([N+](=O)[O-])c(=NCc3cccnc3)n2O)c1	HT1080 IDH1KD tx inconclusive, DT40 TDP1 CPT 11.6µM, DT40 TDP1 no CPT inconclusive, KB-V1 cytotox inconclusive
Cc1ccc2cc(CCNC(=O)C(C)C)c(=O)[nH]c2c1C	HT1080-NT tox inconclusive
CCOC(=O)C1CCN(C(=S)Nc2ccccc2)CC1	DT40 TDP1 CPT inconclusive
Cc1cccc(NC(=S)N(CCN(C)C)Cc2cc3cc(C)cc(C)c3[nH]c2=O)c1	DT40 TDP1 CPT inconclusive, DT40 TDP1 no CPT inconclusive
O=C(C1CCCN(S(=O)(=O)c2ccccc2[N+](=O)[O-])C1)N1CCN(c2ccccc2)CC1 (stereo unspecified)	DT40 TDP1 no CPT inconclusive, KB-V1 cytotox 5.8µM
C=CCOC(=O)/C(=C/c1cccc2ccccc12)NC(=O)c1ccccc1	DT40 TDP1 CPT 29.1µM, DT40 TDP1 no CPT 23.1µM, KB-V1 cytotox 8.2µM
COC(=O)C1=C(C)N(Cc2ccccc2)C(=NCc2ccccc2)N[C@H]1c1cccc(F)c1	DT40 TDP1 CPT 16µM, DT40 TDP1 no CPT 8.2µM
CN1CCN(C(=O)c2cccc(-c3ccc4nccn4c3)c2)CC1	DT40 TDP1 no CPT inconclusive
COc1ccc(-c2cc(C(F)(F)F)nc(SCCC(=O)N3CCCC3)n2)cc1	DT40 TDP1 CPT inconclusive, DT40 TDP1 no CPT inconclusive
O=C(NC(=S)NNC(=O)[C@H]1C[C@@H]1c1ccccc1)c1ccc(F)cc1	KB-3-1 tox inconclusive, HT1080 IDH1KD tx inconclusive, DT40 TDP1 CPT 14.6µM, DT40 TDP1 no CPT 13µM
COc1cc(OC)c(OC)cc1/C=N/Nc1ncnc2c1[nH]c1ccccc12	DT40 TDP1 no CPT inconclusive, KB-V1 cytotox inconclusive
CC1=NN(C(=O)COc2cc(C)ccc2C(C)C)C(O)(c2ccccc2)C1 (stereo unspecified)	HT1080-NT tox inconclusive, HT1080 IDH1KD tx inconclusive, DT40 TDP1 CPT 5.8µM, DT40 TDP1 no CPT 25.9µM, KB-V1 cytotox inconclusive
Cn1c(C(=O)N2CCN(c3ccc(Cl)cc3)CC2)cc2c(=O)[nH]c3ccccc3c21	DT40 TDP1 CPT inconclusive, DT40 TDP1 no CPT 20.6µM
COC(=O)Nc1ccc(S(=O)(=O)N2CCCCC2)cc1	KB-3-1 tox inconclusive, DT40 TDP1 CPT inconclusive, KB-V1 cytotox 8.2µM
COc1cc2c(C(=O)N3CCN(c4cccc(C)c4)C(C)C3)cn(CC(C)C)c(=O)c2cc1OC (stereo unspecified)	DT40 TDP1 CPT 15µM, DT40 TDP1 no CPT inconclusive (no result: HT1080-NT tox, HT1080 IDH1KD tx)
CCc1ccc2[nH]c(=O)c(CN(Cc3ccc(OC)cc3)Cc3nnnn3CCOC)cc2c1	DT40 TDP1 CPT 18µM, DT40 TDP1 no CPT inconclusive
Cc1ccc(NC(=O)C2(C)CCN2C(=O)Cc2ccc(C(C)(C)C)cc2)cc1C (stereo unspecified)	HT1080-NT tox 18.4µM, HT1080 IDH1KD tx inconclusive, DT40 TDP1 CPT 20.6µM, DT40 TDP1 no CPT 10.3µM
CCCCN1C(Nc2ccccc2)=NC[C@@H]1Cc1ccccc1	DT40 TDP1 CPT 23µM, DT40 TDP1 no CPT inconclusive
CCOC(=O)C1CCCN(C(=O)Cc2ccc(OC)c(OC)c2)C1 (stereo unspecified)	none

Screens from PubChem BioAssay.
